High-throughput results deposited in PubChem by National Center for Advancing Translational Sciences (NCATS).
HT1080-NT tox = kills 2HG-producing HT-1080-NT fibrosarcoma cells; AID 686970; hit rate 1.6% among 360,000; Potency, µM (series often up to 46.1 µM), most hits filed as cytotoxic; HT-1080-NT fibrosarcoma viability, CellTiter-Glo ATP luminescence, 48 h;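 note: NT is the 2HG producing partner of a matched IDH1 knockdown line; nearly all actives have a fitted effect of over 55% in size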
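HT-1080-NT fibrosarcoma cells (2HG-overproducing), 750 cells/well in RPMI with 5% FBS, dosed after 2 h and incubated 48 h at 37C. CellTiter-Glo luminescence normalized to DMSO and no-cell wells; concentration-response curves fitted and classed.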
KB-V1 MDR tox = KB-V1 MDR subline cytotoxicity. hit rate 3.4% among 400,000. KB-V1 MDR cells viability, CellTiter-Glo, 72 h. Potency, µM (titrated, usually from 46.1 µM), usual class: cytotoxic; note: nearly all actives have a fitted effect of over 60% in size
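KB-V1 MDR subline cells in DMEM (phenol-red free, 10% FBS) exposed to compounds in qHTS concentration series for 72 h at 37 degrees C. Viability read by CellTiter-Glo luminescence; concentration-effect curves fitted after normalization and correction.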
ATXN viability = viability counter-screen for ATXN expression inhibitors; Potency, µM (series often up to 56.7 µM), most hits filed as cytotoxic; AID 651635; hit rate 0.49% among 400,000; S2 cells (HEK-293 line with an ATXN2-luciferase reporter) viability, CellTiter-Fluor protease fluorescence, 24 h; note: nearly all actives have a fitted effect of over 40% in size
ATXN2 expr inh = ATXN2 expression inhibition; Potency, µM (doses to about 57 µM), actives largely listed as inhibitors; HEK-293 ATXN2-luciferase reporter, luminescence, 24 h; hit rate 0.72% among 360,000; note: nearly all actives have a fitted effect of over 55% in size
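ATXN2-luciferase reporter cells (luciferase flanked by upstream and downstream ATXN2 gene portions) were treated 24 h at 37 °C with compounds at up to 57 uM. SteadyGlo luminescence gave expression; GF-AFC fluorescence gave viability.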
KB-3-1 tox = KB-3-1 parental cell cytotoxicity; Potency, µM (top dose mostly 46.1 µM), most hits filed as cytotoxic; KB-3-1 viability, CellTiter-Glo ATP luminescence, 72 h; hit rate 1.4% among 400,000; note: nearly all actives have a fitted effect of over 60% in size
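KB-3-1 cells, DMEM (no phenol red) + 10% FBS; compound by pin transfer, 72 h, 37 °C. Readout: CellTiter-Glo luminescence after 10 min. Data normalized, curve-fitted.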
HT1080 IDH1KD tx = kills HT-1080 cells with IDH1 knockdown; HT-1080 IDH1 knockdown viability, ATP luminescence, 48 h; Potency, µM (highest dose often 46.1 µM), most hits filed as cytotoxic; hit rate 2% among 360,000
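Cytotoxicity counter-line: IDH1KD HT-1080, 48 h, CellTiter-Glo. Curves classed by r2, magnitude and activity.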
Numbers stand for hits; . = inactive; ? = inconclusive; / = no result given; [ ] = remark or other dose. Rows were chosen to be rich in hits. Some 6.2% of all compounds tested hit in one or more screens of this group. Calls come from the whole dose curve; as a rule, active = well fitted curve in the direction sought with a large enough effect; inconclusive = small, poorly fitted or top-dose-only effect, or another doubt; inactive = no such curve, though single readings can be large; an effect the other way counts as inactive or inconclusive.

SMILES	HT1080-NT tox	KB-V1 MDR tox	ATXN viability	ATXN2 expr inh	KB-3-1 tox	HT1080 IDH1KD tx
COc1cccc(CNC(=O)CCc2c(C)nc3c(c(C)nn3-c3ccc(C)c(C)c3)c2C)c1	/	?	.	.	.	/
CN1CCN(c2nc3ccccc3nc2C(C#N)S(=O)(=O)c2ccccc2)CC1 (stereo not drawn)	.	.	.	/	?	.
COc1cccc(NC(=O)c2ccccc2Br)c1	.	.	.	/	.	.
COc1nc(N)nc(NC(=O)c2cccs2)c1N=O	16µM	.	?	.	.	18µM
Cc1ccccc1OCC(=O)NCC(c1cccs1)N1CCOCC1 (stereo not drawn)	.	16.4µM	.	.	?	.
O=C1OCC2=C1C(c1ccc(F)cc1)c1cc3c(cc1N2)OCCO3 (stereo not drawn)	0.184µM	0.0326µM	.	.	0.164µM	0.184µM
CC1=Nc2cc(C(=O)NCCCN3CCOCC3)ccc2Sc2c(C)ccc(C)c21	16.4µM	?	.	.	?	20.6µM
COc1ccc(C(C)NC(=O)CN(c2cc(OC)ccc2OC)S(=O)(=O)c2ccccc2)cc1 (stereo not drawn)	/	.	.	.	.	/
Nc1nonc1C(=O)N/N=C/c1cc(Br)ccc1O	?	.	.	.[11.3 µM]	.	2.1µM
Cc1cc(C)c2ccc(Cl)cc2n1	.	.	.	.	.	.
Cc1ccc(-c2noc(C3CCCN(C(=O)c4ccccc4Br)C3)n2)cc1 (stereo not drawn)	.	18µM	.	/	?	?
CCc1ccc(C(=O)NC(=S)Nc2ccc3c(c2)OCCO3)cc1	.	.	.	.	.	.
COc1cc(/C=C2\CC(C(C)(C)C)C/C(=C\c3cc(OC)c(OC)c(OC)c3)C2=O)cc(OC)c1OC (stereo not drawn)	12µM	.	?	?	8.2µM	5.8µM
COc1cc2c(cc1OC)C(c1ccc3c(c1)OCO3)C1=C(CC(C)(C)CC1=O)N2 (stereo not drawn)	.	0.731µM	?	.	.	.
O=C(CO)[C@@H](O)[C@H](O)[C@H](O)CO	/	/	.	/	/	/
Cc1ccc(/C=C/C(=O)c2c(C)cc(C)[nH]c2=O)cc1	?	?	?	?	?	10µM
O=C(CN1C(=O)COc2ccc(S(=O)(=O)N3CCCC3)cc21)N1CCN(c2ccc(F)cc2)CC1	/	?	.	.	.	/
Cc1ccccc1Oc1cc(-n2ncc(Cl)c(Cl)c2=O)ncn1	13µM	.	7.94µM	7.94µM	14.6µM	7.31µM
CC#CC[N+](C)(C)CCCCCCCCCC	.	.	.	?	5.8µM	?
CC1CCCC(C)N1C(=O)CSCc1ccc(Cl)cc1 (stereo not drawn)	.	18µM	.	.	?	.
Cc1cccc(NC(=O)c2c(O)c3ccccc3[nH]c2=O)c1	.	.	.	.	.	.
CC(C)(C)c1ccc(-c2noc(CCC(N)=O)n2)cc1	.	.	.	0.316µM	.	.
COc1ccc(CN2CCN(C(=O)c3cccs3)CC2)cc1	.	21µM	.	.	.	.
O=C(c1ccc([N+](=O)[O-])s1)N1CCN(c2cccc(Cl)c2)CC1	.	16µM	?	.	?	.
CCOC(=O)N1CCN(C(=O)CCSc2ccc(Cl)cc2)CC1	.	23.1µM	.	.	.	.
SMILES	HT1080-NT tox	KB-V1 MDR tox	ATXN viability	ATXN2 expr inh	KB-3-1 tox	HT1080 IDH1KD tx
COc1cccc(C(=O)N/N=C(/c2ccccc2)c2ccccn2)c1	?	.	10µM	3.98µM	?	0.891µM
CCOc1ccc(-n2c(-c3ccccc3)c[n+]3c2CCC3)cc1	?	?	?	.[11.3 µM]	.	8.2µM
Cc1ccc(CNc2nc(C)c(-c3ccn(CCN4CCOCC4)n3)s2)o1	/	/	.	/	/	/
CCCC(=O)O[C@]1(C(=O)CC)CC[C@H]2[C@@H]3CCC4=CC(=O)CC[C@]4(C)[C@H]3[C@@H](O)C[C@@]21C	/	/	.	.	/	/
CC(C)c1cc(NC(=O)CCl)on1	18µM	.	?	/	?	26µM
CC1CCCN(c2nc3c(c(=O)n(C)c(=O)n3C)n2CCSc2nc3ccccc3s2)C1 (stereo not drawn)	.	10µM	.	.	?	.
CC1(C(=O)NS(=O)(=O)c2cccc(Cl)c2)CCN1C(=O)c1ccccc1 (stereo not drawn)	.	.	.	.	.	.
O=C(O)c1cc([N+](=O)[O-])c(Sc2nc3ccccc3[nH]2)c([N+](=O)[O-])c1	.	?	?	/	.	.
